Source: PubChem (National Center for Advancing Translational Sciences (NCATS))
Hits are enriched below; roughly 1.7% of the tested compounds scored in any of these assays.
GLP1R ag: agonists of human GLP-1 receptor; P43220; HEK293 GLP-1R CRE-luciferase, luminescence, 4-6 h; cells express a hypersensitive GLP-1R form; Potency, µM (top dose mostly 45.6 µM), inactives show top-dose activation, actives largely listed as activators; 0.007% of 380,000 active; AID 624172; further: % of control where 0% means no effect
Target sequence (P43220 whole entry, looked up): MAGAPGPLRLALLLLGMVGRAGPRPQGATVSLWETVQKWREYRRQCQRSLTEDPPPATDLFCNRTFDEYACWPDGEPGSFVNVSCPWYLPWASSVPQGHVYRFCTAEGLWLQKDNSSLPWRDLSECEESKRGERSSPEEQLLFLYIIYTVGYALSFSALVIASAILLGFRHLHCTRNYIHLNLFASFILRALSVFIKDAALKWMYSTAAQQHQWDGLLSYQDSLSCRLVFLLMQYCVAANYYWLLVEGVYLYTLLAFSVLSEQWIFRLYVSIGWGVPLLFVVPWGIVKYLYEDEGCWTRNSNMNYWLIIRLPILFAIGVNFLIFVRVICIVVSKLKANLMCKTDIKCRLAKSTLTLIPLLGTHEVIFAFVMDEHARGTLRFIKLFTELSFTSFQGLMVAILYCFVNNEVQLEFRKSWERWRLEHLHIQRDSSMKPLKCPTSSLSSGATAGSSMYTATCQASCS
PTHR1 ag: agonists of human PTHR1 parathyroid hormone receptor; Potency, µM (highest dose often 115 µM), without a hit: at the highest dose activation, actives largely listed as activators; 0.075% of 410,000 active; Q03431; HEK293 GP2 PTHR1 cells, GloSensor cAMP luminescence, 1 h; further: nearly all actives have a fitted effect of over 55% in size
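HEK-293-derived GP2 cells expressing PTHR1 and a GloSensor cAMP reporter, 3,000/well, plated overnight, given luciferin plus IBMX (each 0.5 mM as added) for 1 h at 37 °C, then compound for 1 h at 37 °C. Luminescence was read after 15 min at room temperature.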
GLP1R cytotox: cytotoxicity counter-screen for GLP-1 receptor inverse agonists; Potency, µM (doses to about 38.3 µM), for inactives: at the highest dose activity change, negative = inhibition, actives largely listed as inhibitors; HEK293 cAMP-luciferase reporter cells, luminescence, 24 h; 0.13% of 410,000 active;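 further: loss of luciferase light is scored as toxicity; on the % scale 0 is the no-effect control and ±100 the full control effect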
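To flag toxic compounds, the library was rerun on cells for 24 hr at 37 deg C and 5% CO2. Viability-linked luminescence was captured 12 min after adding luciferase detection reagent.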
GLP-1R inv ag: GLP-1 receptor (human) inverse agonism | P43220 | HEK293 GLP-1R CRE-luciferase, luminescence, 24 h; GLP-1R form is constitutively active | AID 624417 | 1.6% of 410,000 active | Potency, µM (doses to about 38.3 µM), inactives show at the highest dose activity change, negative = inhibition, usual class: inhibitors; further: on the % scale 0 is the no-effect control and ±100 the full control effect; nearly all actives have a fitted effect of over 55% in size
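HEK293 cells stably co-expressing constitutively active GLP-1R and a cAMP-responsive luciferase reporter were seeded in DMEM with 10% Nu serum, given compounds after 12 h, and incubated 24 h at 37 deg C. Luminescence was then read.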
The depositor's hits bear a star; [ ] = another dose, or the depositor's remark. The call rests on the fitted dose curve; in most records, active means well fitted curve in the direction sought with a large enough effect; inconclusive means small, poorly fitted or top-dose-only effect, or another doubt; inactive means no such curve, though single readings can be large; an effect the other way counts as inactive or inconclusive. Potency means the concentration at half of the fitted maximal effect.

For O=C1C=C(c2ccccc2)C(O)(c2ccccc2)C1 (configuration not stated) the results were GLP1R ag 4%, PTHR1 ag -13%[57.5 µM], GLP1R cytotox 0% and GLP-1R inv ag -10%.
`CCC1CCc2sc(C(=O)NCC(c3ccccc3OC)N3CCCC3)cc2C1` (configuration not stated) gave GLP1R ag 19%, PTHR1 ag inactive, GLP1R cytotox inconclusive and GLP-1R inv ag 5µM*.
`Cc1ccc(NC(=O)NN2CCN(C)CC2)cc1C` gave GLP1R ag 0%, PTHR1 ag inactive, GLP1R cytotox 29% and GLP-1R inv ag 0%.
For CC(C)(C)n1nnnc1C(c1ccc(C(F)(F)F)cc1)N(Cc1ccccc1)Cc1ccco1 (configuration not stated) the results were GLP1R ag -8%, PTHR1 ag -22%[57.5 µM], GLP1R cytotox 4% and GLP-1R inv ag 5.6µM*.
For COc1ccc(NS(=O)(=O)c2cn(C)cn2)cc1OC the results were GLP1R ag 0%, PTHR1 ag -21%, GLP1R cytotox -3% and GLP-1R inv ag -5%.
Screening Cc1ccc(-c2csc(N3CCN(CCCn4c(-c5ccncc5)nc5ccccc54)CC3)n2)cc1 returned GLP1R ag -3%, PTHR1 ag -31%, GLP1R cytotox -12% and GLP-1R inv ag inconclusive.
`COc1ccc(-c2ccc([C@H]3[C@H]4C=CC[C@@H](C)[C@@H]4C(=O)N3Cc3ccccc3)c(F)c2)cc1C` gave GLP1R ag 3%, PTHR1 ag -14%, GLP1R cytotox 4% and GLP-1R inv ag 4.5µM*.
Cn1c(/C=C/c2ccc(Cl)cc2)c([N+](=O)[O-])c(=O)n(C)c1=O was read as GLP1R ag -5%, PTHR1 ag inactive, GLP1R cytotox inconclusive and GLP-1R inv ag 0.79µM*.
For Cc1ncoc1C(=O)N1CCc2c([nH]c3ccccc23)C1c1ccccc1F (configuration not stated) the results were GLP1R ag 13%, PTHR1 ag inactive, GLP1R cytotox 1%[7.66 µM] and GLP-1R inv ag -23%[7.66 µM].
`COc1ccc(C2c3[nH]c4ccccc4c3CCN2C(=O)CCC2CCCC2)cc1` (configuration not stated) gave PTHR1 ag -5%, GLP1R cytotox 0% and GLP-1R inv ag inconclusive.
For NC(=O)[C@@H]1CC2(CC(c3cccc(NC(=O)COc4ccc(Cl)cc4)c3)=NO2)CN1C(=O)COc1ccc(Cl)cc1 (some centres not stated) the results were GLP1R ag -2%, PTHR1 ag -89%, GLP1R cytotox -26% and GLP-1R inv ag 11µM*.
`N#CCCN(C(=O)CCl)c1cccc(Cl)c1` gave GLP1R ag -5%, PTHR1 ag -43%, GLP1R cytotox -13% and GLP-1R inv ag 2.2µM*.
Screening S=C(NCc1ccco1)Nc1cccc(Cl)c1 returned GLP1R ag 0%, PTHR1 ag 0%[57.5 µM], GLP1R cytotox -12% and GLP-1R inv ag 8.9µM*.
`CCCNC(=O)CCSc1nc(-c2ccc3c(c2)OCO3)cc(C(F)(F)F)n1` gave GLP1R ag 1%, PTHR1 ag inactive, GLP1R cytotox -3% and GLP-1R inv ag 10%.
For O=c1c2ccccc2c(C=NCCc2ccccc2)c(O)n1Cc1ccccc1 the results were GLP1R ag -19%, PTHR1 ag inactive, GLP1R cytotox 12% and GLP-1R inv ag 5µM*.
Screening CCCCNC(=O)Cn1nc(N2CCN(c3ccccc3OC)CC2)ccc1=O returned PTHR1 ag -18%, GLP1R cytotox 1% and GLP-1R inv ag -4%.
Screening O=C(CSc1nc(-c2ccccc2)[nH]c1-c1ccccc1)Nc1ccc2c(c1)OCCO2 returned PTHR1 ag -91%, GLP1R cytotox -20% and GLP-1R inv ag inconclusive.
Screening CCOc1ccc(CNC(=O)c2ccc(-c3nc(CSc4ccc(C)cc4)c(C)o3)cc2)cc1 returned PTHR1 ag -9%, GLP1R cytotox 6% and GLP-1R inv ag 17%.
O=C(Cn1ncc2c3ccccc3n(Cc3ccccc3F)c2c1=O)NCc1ccccc1Cl was read as PTHR1 ag 8%, GLP1R cytotox 0% and GLP-1R inv ag 8%.
`O=C(Nc1ccc2c(c1)OCCO2)C(C1CC1)n1c(=O)c(-c2cc3ccccc3[nH]2)nc2ccccc21` (configuration not stated) gave PTHR1 ag inactive, GLP1R cytotox inactive and GLP-1R inv ag 11µM*.
